PNC inhibitor: perinucleolar compartment assembly inhibition | PC3M PTB-GFP, PNC prevalence imaging, 16 h; hits give low values | 3.1% of 140,000 active | activity change (PNC), negative = inhibition, % at 10 µM;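 active = readout at or below -70, meaning at least 70% loss of cells showing the perinucleolar compartment, a nuclear body marking cancer cells; inconclusive = readout between -30 and a set limit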;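 also: plate controls were DMSO wells for no effect and camptothecin positive control wells for full effect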
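Compounds are pinned in duplicate onto adhered PC3M cells stably expressing GFP-tagged PTB and incubated 16 h at 37 C. Cells are then fixed, nuclei stained with Hoechst, and PNC-positive cells counted.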
IMPase cell inh: IMPase inhibition in cells; inhibition (IP1 accumulation), % at 46.1 µM; 120,000 tested, under 10 active; P97697; CHO-M1 cells, IP1 accumulation, HTRF TR-FRET ratio; active = well fitted curve in the direction sought with a large enough effect in the signal ratio, not every such curve was filed as active; inconclusive = small, poorly fitted or top-dose-only effect, or a change in a side signal; inactive = no such curve, though single readings can be large or run the other way; the % refers to the signal ratio;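 also: cells stimulated with carbachol in lithium chloride buffer; plate controls were DMSO basal wells for no effect and reference inhibitor wells for full effect; higher means more IMPase inhibition seen as more IP1 and lower FRET ratio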
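The IP-One HTRF competitive assay in carbachol-stimulated CHO-M1 cells quantifies cellular IP1. Compounds spanned up to 46 uM final, and activity is expressed as AC50 from concentration-response fits of the ratio and donor data.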
12-hLO inh: blocks human 12-lipoxygenase activity. purified 12-hLO, xylenol orange hydroperoxide absorbance. P18054. 0.12% of 150,000 active. Potency, µM (highest dose often 57.1 µM), without a hit: at the top dose activity change, negative = inhibition, usual class: inhibitors; active = well fitted curve in the direction sought with a large enough effect; inconclusive = small, poorly fitted or top-dose-only effect, or another doubt; inactive = no such curve, though single readings can be large; an effect the other way counts as inactive or inconclusive; also: potency is read from the fitted curve at half-maximal effect; nearly all actives have a fitted effect of over 55% in size
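150 nM 12hLO, 25 mM Hepes pH 7.0 + 0.01% Triton X-100; cpd preinc 15 min RT; 40 uM arachidonic acid, 30 min RT; Fe-XO 30 min; A573/A405 ratio as read-out.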
ALDH1A1 inh: blocks purified human ALDH1A1 activity; Purified ALDH1A1, NADH fluorescence, propionaldehyde substrate; Potency, µM (titrated, usually from 75.3 µM), without a hit: at the top dose activity, negative = inhibition, most hits filed as inhibitors; 7.3% of 220,000 active;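 also: potency is read from the fitted curve at half-maximal effect; plate controls were no enzyme wells and a reference inhibitor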
Target sequence (P00352 whole entry, looked up): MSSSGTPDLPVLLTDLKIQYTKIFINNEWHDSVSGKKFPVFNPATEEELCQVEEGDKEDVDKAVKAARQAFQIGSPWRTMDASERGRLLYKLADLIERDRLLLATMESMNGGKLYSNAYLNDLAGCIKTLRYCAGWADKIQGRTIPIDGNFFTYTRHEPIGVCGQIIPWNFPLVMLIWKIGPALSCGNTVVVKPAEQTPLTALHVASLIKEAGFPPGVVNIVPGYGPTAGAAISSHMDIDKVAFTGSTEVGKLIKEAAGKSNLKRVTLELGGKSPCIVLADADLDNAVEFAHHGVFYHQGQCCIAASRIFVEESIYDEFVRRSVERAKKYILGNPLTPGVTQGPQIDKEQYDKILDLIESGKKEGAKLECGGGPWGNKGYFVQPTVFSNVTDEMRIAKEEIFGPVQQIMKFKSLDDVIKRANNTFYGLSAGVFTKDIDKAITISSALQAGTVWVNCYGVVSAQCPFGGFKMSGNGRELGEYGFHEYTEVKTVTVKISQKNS
IMPase Li inh: cell-permeable IMPase inhibitors with lithium potentiation | CHO-M1 cells, IP1 TR-FRET (IP-One), carbachol + lithium | Potency, µM (highest dose often 59.4 µM), without a hit: top-dose activity, negative = IMPase inhibition, usual class: inhibitors | 0.35% of 210,000 active | AID 1457; active = well fitted curve in the direction sought with a large enough effect; inconclusive = small, poorly fitted or top-dose-only effect, or another doubt; inactive = no such curve, though single readings can be large; an effect the other way counts as inactive or inconclusive;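 also: IP1 builds up when IMPase is blocked and the TR-FRET signal falls; potency is read from the fitted curve at half-maximal effect; plate controls were basal vehicle for no effect and high inhibitor control for full effect; nearly all actives have a fitted effect of over 50% in size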
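Concentration–response in CHO-M1 cells, lithium-potentiated; 30 min at 37C. IP1 detected by competitive TR-FRET after 10 min lysis at RT. Hill-fitted AC50.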
HPGD block: blocks human HPGD enzyme activity | P15428 | purified HPGD, NADH fluorescence kinetic, PGE2 substrate | Potency, µM, for the others: at the highest dose activity change, negative = inhibition, hits mostly inhibitors | 4.3% of 150,000 active | AID 894; also: potency is read from the fitted curve at half-maximal effect
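NADH formation kinetics: reaction with 30 uM PGE2 and 1 mM NAD+ (final), 20 nM enzyme, Tris-HCl pH 8 with Tween 20, after 15 min compound preincubation at room temperature. Fluorescence change, last versus first of five reads.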
* = called active by the depositor; ? = inconclusive; . = no result shown; [ ] = dose if it differs, or a comment. Most compounds without a hit are left out; they make up all but 11% or so of the library. Unless noted, calls follow the shape of the dose curve; as a rule, active = well fitted inhibition curve with a large enough effect (not every such curve was filed as active); inconclusive = small, poorly fitted or top-dose-only effect, or another doubt; inactive = no such curve, though single readings can be large or run the other way. Unless noted, % is scaled to controls: 0 for no effect and ±100 for the full control effect.

SMILES | PNC inhibitor | IMPase cell inh | 12-hLO inh | ALDH1A1 inh | IMPase Li inh | HPGD block
Cc1ccc(OCc2nc(-c3ccccn3)no2)c(Br)c1 | 9.4 | 0.5 | -8.7% | ? | -0.5%[38.3 µM] | 17.8µM*
COCCn1c(=O)c(-c2ccccc2)nc2cnc(Oc3ccc(OC)cc3)nc21 | . | . | . | ? | 15.5% | .
CC(=O)Oc1cc2cccc(OC(C)=O)c(=O)c2c(OC(C)=O)c1OC(C)=O | . | . | . | 3.98µM* | . | .
Fc1ccccc1C1c2[nH]c3ccccc3c2CCN1Cc1ccoc1 (stereo unspecified) | . | . | . | 0.2% | 23.0% | .
N#Cc1cccc(NC(=O)N2CCC3(CC2)CCN(C(=O)c2ccco2)CC3)c1 | . | . | -3.3% | 10µM* | 6.0% | -8.6%
CC1(OC(=O)C2CCCC2)C(=O)C=C2C=C(c3ccsc3)N(c3ccc(CO)cc3)C=C2C1=O (stereo unspecified) | . | . | 0.2%[11.4 µM] | 3.2%[13.5 µM] | 10.9% | -5.0%
Cc1nn(C(=O)COc2ccccc2Br)c(C)c1Sc1ccccc1 | . | 2.5 | . | . | . | .
CCC(=O)c1ccc(OCCSc2ncccn2)cc1 | 40.1 | 3.7 | -1.4% | -5.7% | 6.3%[38.3 µM] | 31.6µM*
CC(C(=O)NC1C(=O)N2C(C(=O)O)=C(CSc3nnnn3C)CSC12)n1cc(Br)cn1 (stereo unspecified) | . | . | . | 15µM* | 8.6% | .
O=C(NC(=S)Nc1ccc(S(=O)(=O)N2CCCC2)cc1)C1CC1 | . | . | . | 20µM* | 12.9% | .
O=S(=O)(c1cccc(-c2nnco2)c1)N1CCCC1 | -107.2* | -7.0 | -2.3% | -11.6% | 2.3% | 2.6%
CC(C)[C@@H](CC(=O)N[C@@H]1CCCC[C@H]1C(=O)N[C@H](CC(=O)N[C@@H](CCC(=O)O)CC(=O)O)Cc1ccccc1)NC(=O)C[C@H](CO)NC(=O)[C@@H]1CNCC[C@H]1N | . | . | -3.6% | -6.3% | -4.1% | -9.4%
C/C=C/c1ccc(OCCCNC(C)CC)c(OC)c1 (stereo unspecified) | 55.3 | 1.7 | -9.5% | 15.8µM* | 26.4%[38.3 µM] | -8.9%
CC(C)c1[nH]nc2c1C(c1ccc(OC(=O)c3ccco3)cc1)C(C#N)=C(N)O2 (stereo unspecified) | 13.4 | -6.6 | 0.7% | 25.1µM* | 4.8% | -19.0%
Cc1ccc(NC(=O)c2cc3c(-c4ccccc4)nn(-c4ccccc4)c3s2)cc1 | . | -5.6 | . | . | . | .
O=C1N/C(=N/O)S/C1=C/c1cccnc1 | . | . | . | -12.0% | -1.1% | .
Fc1ccc(C2C3=C(Nc4ncnn42)c2ccccc2OC3c2ccncc2)cc1 (stereo unspecified) | 22.9 | 5.9 | 3.0% | ? | 5.1%[38.3 µM] | ?
O=C(Nc1sc2c(c1C(=O)O)CCCCC2)c1ccco1 | ? | -2.1 | -5.5% | 25.1µM* | -1.5%[38.3 µM] | 17.8µM*
COc1ccc(CC(=O)c2ccc(O)cc2O)cc1 | . | . | -25.9% | ? | 18.7% | 25.1µM*
Cc1cccc(NC(=S)NCC2CCCO2)c1 (stereo unspecified) | 17.2 | -3.8 | 4.2% | -4.9% | 18.3%[38.3 µM] | 14.1µM*
Cc1c(N=NC2=C(O)CC(C)(C)CC2=O)c(=O)n(-c2ccccc2)n1C | . | . | . | 10µM* | 12.7% | .
O=C(c1ccccc1)N1CCN(C(=O)c2ccccc2)CC1 | 36.3 | 5.2 | 2.2% | 1.4% | -3.5% | 0.1%
CCCC[C@@H]1C[C@H]1C(NC(=O)c1ccc(C(F)(F)F)cc1)c1ccc(C(=O)OC)cc1 (stereo partly specified) | . | . | 2.0% | ? | 8.5% | -3.1%
Cc1ccc(C)c(Cn2c(=O)n(-c3ccc(CC(=O)NCc4ccco4)cc3)c(=O)c3sccc32)c1 | -9.4 | -6.0 | 2.4% | 11.3% | 22.8%[38.3 µM] | -7.6%
CC1=C(C(N)=O)C(c2ccc(C)o2)C(C(N)=O)=C(C)N1 | ? | -5.9 | 0.2% | 39.8µM* | 20.0%[38.3 µM] | -9.7%
CN(C)c1cccc2c1C(=O)c1ccccc1C2=O | 89.0 | . | 0.6% | ? | 15.2% | -5.9%
